Source: PubChem BioAssay
The source made the active and inactive calls.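 How the source made its calls: active means visual image review flags a hit and inhibition of aggregation exceeds 20%; inconclusive means visual hit but inhibition at or below 20%; inactive means no hit on visual image review.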

Assay: inhibitors of mutant huntingtin aggregation, primary screen, imaging, exon1htt(103Q)mCFP cells, high-content imaging (AID 483);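 further: compound exposure lasted 3 days before fixation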;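 on nuclei count: percent of the per-plate median nuclei count of sample wells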
Settings: exon1htt(103Q)mCFP cell line, aggregate imaging, at 2 µM; inhibition of aggregation: stronger effect = higher value; nuclei count: measured here: cell count, toxicity

Row | Compound | nuclei count | inhibition of aggregation
1 | CCC(=NC(C)c1ccccc1)c1c(O)n(C)c(=O)n(C)c1=O (stereo not drawn) | 72.1% | 3.2% (inactive)
2 | O=C(c1ccc(S(=O)(=O)N2CCOCC2)cc1)N1CCc2ccccc2C1 | 103% | -27.5% (inactive)
3 | CCOC(=O)C1CCN(C(=O)C2CCN(S(=O)(=O)c3cc(Cl)ccc3Cl)CC2)CC1 | 91.3% | 14.8% (inactive)
4 | CCn1cnc2cc(NCc3cccc(OC)c3O)ccc21 | 94.7% | -3.1% (inactive)
5 | CC(OC1=CC(=O)CCC1)C(=O)c1ccccc1 (stereo not drawn) | 64.2% | 36.6% (active)
6 | CCC(=O)N1CCc2cc(S(=O)(=O)CCC(=O)Nc3ccc(C)c(F)c3)ccc21 | 111% | -3% (inactive)
7 | Cc1ccc(Cl)cc1NC(=O)CSc1nnc(C)n1-c1ccccc1 | 100% | -28.9% (inactive)
8 | O=C(CN1CCOCC1)Nc1cccc(C(=O)Nc2cccc(C(F)(F)F)c2)c1 | 90.7% | 12.5% (inactive)
9 | COc1cccc(NC(=O)COc2ccccc2C(N)=O)c1 | 83.6% | 19.1% (inactive)
10 | COc1ccc(C)cc1S(=O)(=O)N1CCN(Cc2ccccc2)CC1 | 98.5% | -4.2% (inactive)
11 | Cc1ccc(OCC(O)Cn2c(=N)n(CCN3CCCCC3)c3ccccc32)cc1 (stereo not drawn) | 63.4% | 2.3% (inactive)
12 | CCCCC(NC(C)=O)c1nc2ccccc2n1CCC (stereo not drawn) | 82.4% | 24.6% (inactive)
13 | O=C(c1cc(-c2ccco2)nn1-c1cccc(Cl)c1)N1CCCCC1 | 91% | -5.1% (inactive)
14 | COC(=O)C1=C(C)NC(=O)C1(NC(=O)CN1CCCC1=O)C(F)(F)F (stereo not drawn) | 106% | 6.7% (inactive)
